Our source for the Potency values is PubChem BioAssay (NCATS).

Assay in all cases: qHTS profiling for inhibitors of Plasmodium falciparum proliferation (AID 504749); further: nearly all actives have a fitted effect of over 60% in size
What all share (conditions): P. falciparum in erythrocytes, SYBR Green DNA, 72 h; series mostly up to 28.7 µM
For orientation: qHTS replaces the single test concentration by a dilution series.

For assay [1], the system named is DIV17. The method, boiled down:
(§1)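 P. falciparum-infected erythrocytes (0.3% parasitemia, 2.5% hematocrit) incubated with compound 72 h at 37 C, 5% CO2. Parasite DNA detected by SYBR Green after lysis, overnight at room temperature; normalised to 0.29 uM artemisinin and DMSO.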

Assay [2] relates to DIV30. The method, boiled down: as §1
For assay [3], the system named is Dd2. The gist of the method:
as §1

Assay [4] deals with ECU. The gist of the method: as §1
Assay [5] concerns FAB9. The gist of the method:
as §1

Assay [6] relates to GB4. The gist of the method:
as §1

Assay [7] has as its system HB3. The method, boiled down: as §1
The subject of assay [8] is ICS. The method, boiled down:
as §1

Assay [9] deals with JCK. The method, boiled down: as §1
Assay [10] has as its system N140. The gist of the method:
as §1

The subject of assay [11] is P93_24. The method, boiled down:
as §1

The subject of assay [12] is P94_40. The method, boiled down:
as §1

Assay [13] has as its system PAD. The gist of the method:
as §1

In assay [14] the test system is PC15. The method, boiled down: as §1
Assay [15] deals with PC26. The gist of the method:
as §1

Assay [16] relates to PC49. The method, boiled down: as §1
The test system of assay [17] is SC27B. The gist of the method:
as §1

The subject of assay [18] is TAB109. The gist of the method:
as §1

Assay [19] has as its system TAB113. The method, boiled down:
as §1

The subject of assay [20] is TAB165. The method, boiled down: as §1

Records with an inconclusive call do not appear. The source made the active and inactive calls. The call rests on the fitted dose curve; in most records, active means well fitted inhibition curve with a large enough effect; inconclusive means small, poorly fitted or top-dose-only effect; inactive means flat fitted curve, though single readings scatter.
Potency means the concentration at half of the fitted maximal effect.

`CCc1oc2ccccc2c1C(=O)c1cc(Br)c(O)c(Br)c1`: the Potency entry in assay [1], in assay [2], in [3], in assay [4], in [5] and in assay [6] was “inactive” in each case. Besides, the Potency result in [7], in assay [8], in [9], in [10], in assay [11] and in assay [12] was “inactive” throughout. For the same compound, the Potency result in assay [13], in [14], in assay [15], in assay [16], in assay [17] and in assay [18] was “inactive” in each case. In addition, the Potency entry in [19] and in assay [20] was “inactive” each time.

In the case of `COc1ccc(-c2cc(C(F)F)nn2-c2ccc(S(N)(=O)=O)cc2)cc1F`, the Potency result in assay [1], in [2], in assay [3], in [4], in assay [5] and in assay [6] was “inactive” in each case. Besides, the Potency entry in [7], in assay [8], in assay [9], in assay [10], in assay [11] and in [12] was “inactive” each time. Moreover, the Potency result in assay [13], in assay [14], in assay [15], in assay [16], in assay [17] and in assay [18] was “inactive” each time. Further, the Potency result in assay [19] and in assay [20] was “inactive” throughout.

For `CCCCCCCCCCCCCC[N+](C)(C)Cc1ccccc1`, the Potency in [1] was 4780 nM (active); in [2], 6750 nM (active); in assay [3] it was 10000 nM (active); in assay [4], 7080 nM (active); in assay [5], 5620 nM (active); in [6], 4260 nM (active). Also, the Potency in assay [7] was 8910 nM (active); in [8], 2510 nM (active); in assay [9], 11200 nM (active); in [10] it was 8910 nM (active); in assay [11], 7940 nM (active); in assay [12], 6310 nM (active). In addition, the Potency was 11200 nM (active) in [13]; 6310 nM (active) in [14]; 5360 nM (active) in assay [15]; 7940 nM (active) in assay [16]; 7940 nM (active) in assay [17]; 7940 nM (active) in assay [18]. For the same compound, the Potency was 6310 nM (active) in assay [19] and 5620 nM (active) in assay [20].

For the compound `CC1=C(C(=O)O)N2C(=O)[C@@H](NC(=O)[C@H](N)c3ccccc3)[C@H]2SC1`, the Potency result in assay [1], in [2], in [3], in assay [4], in assay [5] and in [6] was “inactive” throughout. Further, the Potency result in [7], in assay [8], in [9], in assay [10], in [11] and in assay [12] was “inactive” in each case. Moreover, the Potency result in assay [13], in assay [14], in [15], in assay [16], in assay [17] and in [18] was “inactive” in each case. Besides, the Potency entry in assay [19] and in assay [20] was “inactive” throughout.

Turning to `O=C(O)P(=O)(O)O`, the Potency result in assay [1], in [2], in assay [3], in assay [4], in assay [5] and in [6] was “inactive” each time. In addition, the Potency result in [7], in assay [8], in assay [9], in [10], in [11] and in assay [12] was “inactive” in each case. For the same compound, the Potency result in assay [13], in assay [14], in assay [15], in assay [16], in assay [17] and in [18] was “inactive” throughout. For the same compound, the Potency entry in assay [19] and in [20] was “inactive” throughout.

On to `COP(=O)(OC)OC(c1ccc(Cl)cc1)P(=O)(OC)OC` (stereo not given), for which the Potency result in [1], in assay [2], in [3], in [4], in assay [5] and in assay [6] was “inactive” each time. The Potency result in [7], in assay [8], in assay [9], in [10], in assay [11] and in assay [12] was “inactive” in each case. Besides, the Potency entry in assay [13], in assay [14], in [15], in assay [16], in assay [17] and in [18] was “inactive” in each case. Further, the Potency entry in assay [19] and in assay [20] was “inactive” in each case.

As for `c1ccc(CC2=NCCN2)cc1`, the Potency entry in assay [1], in [2], in assay [3], in assay [4], in assay [5] and in [6] was “inactive” each time. Also, the Potency entry in [7], in [8], in assay [9], in assay [10], in assay [11] and in assay [12] was “inactive” in each case. Further, the Potency entry in [13], in [14], in assay [15], in [16], in assay [17] and in assay [18] was “inactive” in each case. For the same compound, the Potency entry in assay [19] and in assay [20] was “inactive” in each case.

With `Cc1cc(NS(=O)(=O)c2ccc(N)cc2)nc(C)n1`, the Potency result in assay [1], in assay [2], in assay [3], in [4], in assay [5] and in assay [6] was “inactive” throughout. The Potency result in assay [7], in [8], in assay [9], in assay [10], in assay [11] and in assay [12] was “inactive” throughout. Also, the Potency entry in [13], in assay [14], in [15], in [16], in assay [17] and in [18] was “inactive” in each case. The Potency result in assay [19] and in [20] was “inactive” in each case.

Take `CC(C)Cn1cnc2c1c(=O)n(C)c(=O)n2C`: the Potency result in assay [1], in [2], in [3], in [4], in assay [5] and in assay [6] was “inactive” throughout. Also, the Potency entry in [7], in assay [8], in [9], in [10], in [11] and in [12] was “inactive” throughout. Besides, the Potency result in assay [13], in [14], in assay [15], in assay [16], in assay [17] and in [18] was “inactive” each time. Moreover, the Potency result in [19] and in assay [20] was “inactive” throughout.

For `Nc1nc(-c2ccccc2)c(Br)c(=O)[nH]1`, the Potency result in assay [1], in assay [2], in assay [3], in [4], in [5] and in assay [6] was “inactive” throughout. Also, the Potency entry in assay [7], in [8], in [9], in [10], in assay [11] and in assay [12] was “inactive” each time. Also, the Potency entry in assay [13], in assay [14], in assay [15], in [16], in assay [17] and in assay [18] was “inactive” throughout. The Potency result in assay [19] and in assay [20] was “inactive” in each case.

`NCCNC(=O)c1ccc(Cl)cn1`: the Potency result in [1], in assay [2], in assay [3], in assay [4], in assay [5] and in [6] was “inactive” in each case. The Potency result in assay [7], in assay [8], in assay [9], in assay [10], in [11] and in assay [12] was “inactive” in each case. Further, the Potency result in assay [13], in assay [14], in assay [15], in [16], in assay [17] and in [18] was “inactive” throughout. Also, the Potency result in assay [19] and in assay [20] was “inactive” throughout.

For the compound `CC(C)CCCC(C)N` (stereo not given), the Potency result in [1], in assay [2], in assay [3], in assay [4], in assay [5] and in assay [6] was “inactive” throughout. The Potency result in assay [7], in assay [8], in [9], in assay [10], in assay [11] and in [12] was “inactive” throughout. Besides, the Potency result in [13], in assay [14], in assay [15], in [16], in assay [17] and in assay [18] was “inactive” each time. For the same compound, the Potency entry in assay [19] and in assay [20] was “inactive” throughout.

Regarding `CCN1/C(=C/C=C/c2sc3ccccc3[n+]2CC)Sc2ccccc21`, the Potency in assay [1] is 478 nM (active); in assay [2] it was 675 nM (active); in [3], 112 nM (active); in [4], 224 nM (active); in assay [5] it was 282 nM (active); in assay [6] it was 301 nM (active). For the same compound, the Potency in assay [7] was 251 nM (active); in [8], 100 nM (active); in [9], 398 nM (active); in assay [10], 251 nM (active); in assay [11] it was 112 nM (active); in [12] it was 112 nM (active). Also, the Potency was 282 nM (active) in assay [13]; 316 nM (active) in [14]; 849 nM (active) in [15]; 1120 nM (active) in assay [16]; 282 nM (active) in [17]; 141 nM (active) in [18]. For the same compound, the Potency in assay [19] and in [20] was 141 nM (active) in each case.

`Nc1ccc(S(=O)(=O)Nc2cnc3ccccc3n2)cc1`: the Potency entry in assay [1], in assay [2], in assay [3], in [4], in [5] and in [6] was “inactive” throughout. Also, the Potency entry in assay [7], in [8], in [9], in assay [10], in [11] and in assay [12] was “inactive” in each case. Further, the Potency result in [13], in assay [14], in assay [15], in assay [16], in [17] and in [18] was “inactive” in each case. Also, the Potency result in assay [19] and in [20] was “inactive” in each case.
